In all, about 310,000 compounds went through this assay and about 14,000 (4.5%) showed an effect of 50% or more. Effects have a minus sign here. Shown is part of a subset that was picked to be rich in strong results.
Target: human ether-à-go-go-related gene (hERG) potassium channel (human, UniProt Q12809)
Test: primary screen, population patch clamp on CHO cells stably expressing hERG; higher = less effect of the substance
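Also: peak tail current of the secondary pulse compared with the same well before compound.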

human ether-à-go-go-related gene (hERG) potassium channel, sequence (Q12809 whole entry, looked up): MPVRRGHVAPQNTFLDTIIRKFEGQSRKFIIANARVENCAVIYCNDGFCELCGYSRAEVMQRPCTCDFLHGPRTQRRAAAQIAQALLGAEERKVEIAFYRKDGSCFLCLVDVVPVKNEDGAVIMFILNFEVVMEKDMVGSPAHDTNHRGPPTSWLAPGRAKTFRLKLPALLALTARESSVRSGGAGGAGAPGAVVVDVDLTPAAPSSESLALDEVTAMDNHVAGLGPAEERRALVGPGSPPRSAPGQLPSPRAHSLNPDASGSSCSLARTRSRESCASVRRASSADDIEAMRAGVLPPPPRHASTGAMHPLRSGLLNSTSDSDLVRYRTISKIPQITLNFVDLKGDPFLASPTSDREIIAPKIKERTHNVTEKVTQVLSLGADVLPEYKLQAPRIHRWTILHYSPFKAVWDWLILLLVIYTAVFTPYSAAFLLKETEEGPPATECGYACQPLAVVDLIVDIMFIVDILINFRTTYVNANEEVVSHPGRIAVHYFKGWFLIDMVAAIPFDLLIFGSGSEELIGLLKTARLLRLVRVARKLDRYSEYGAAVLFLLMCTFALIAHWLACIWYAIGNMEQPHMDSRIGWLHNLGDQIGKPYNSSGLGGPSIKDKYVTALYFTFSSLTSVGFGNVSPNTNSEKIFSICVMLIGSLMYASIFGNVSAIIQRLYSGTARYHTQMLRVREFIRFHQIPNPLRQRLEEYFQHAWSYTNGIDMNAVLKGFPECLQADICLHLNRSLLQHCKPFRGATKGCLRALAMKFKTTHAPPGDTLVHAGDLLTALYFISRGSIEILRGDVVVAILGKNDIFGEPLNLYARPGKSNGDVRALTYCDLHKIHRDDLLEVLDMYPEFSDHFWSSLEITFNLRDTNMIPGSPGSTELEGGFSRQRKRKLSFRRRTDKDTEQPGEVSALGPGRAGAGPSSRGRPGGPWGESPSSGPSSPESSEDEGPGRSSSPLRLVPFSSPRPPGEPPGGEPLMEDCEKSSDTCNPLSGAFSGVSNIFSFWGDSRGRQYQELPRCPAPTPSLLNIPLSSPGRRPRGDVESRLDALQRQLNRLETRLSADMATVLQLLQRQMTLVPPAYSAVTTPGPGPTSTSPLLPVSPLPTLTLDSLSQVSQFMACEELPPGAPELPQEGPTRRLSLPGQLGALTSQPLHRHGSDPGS

Row | Structure (SMILES) | hERG current change (%, negative = inhibition) at 10uM
1 | Cc1sc2ncnc(N3CCCCC3)c2c1C | -11.9%
2 | COc1cccc(CN2CCC(N(CCc3ccccc3)Cc3ccccc3)CC2)c1OC.O=C(O)C(=O)O | -60.3%
3 | CC(=O)N(CCC1(C(C)C)CCOC(C)(C)C1)C(C)c1cccs1 (stereo not drawn) | -2.41%
4 | COCCn1c(-c2ccc(Br)cc2)csc1=Nc1cccnc1 | -14.2%
5 | COc1ccc(OC)c(CN2CCC(Cc3ccccc3)CC2)c1.O=C(O)C(=O)O | -69.4%
6 | Cc1ccc(-n2nnnc2-c2cnc(N3CCCC3)nc2C(F)(F)F)cc1 | -9.95%
7 | Cc1ccc(-c2cc(C(F)(F)F)n3nc(C(=O)Nc4c(C)n(C)n(-c5ccccc5)c4=O)cc3n2)cc1 | -14.3%
8 | Cc1cccc(NS(=O)(=O)c2c(C(=O)N3CCCC3)c(C)n(C)c2C)c1 | 18.1%
9 | CCOC(=O)c1c(NC(=S)Nc2ccccc2)sc2c1CC(C)(C)SC2 | -3.74%
10 | O=C(NCc1ccccc1)C1c2ccccc2Oc2ccccc21 | 7.83%
11 | Cc1onc(-c2ccccc2Cl)c1C(=O)Nc1ccc(-c2nnc3n2CCCCC3)cc1 | -4.31%
12 | Cc1cc(C(=O)N(Cc2nnc(-c3ccc(Cl)cc3)o2)C(C)C)c2ccccc2n1 | -58.5%
13 | O=C(CC(CC(=O)c1ccccc1)c1ccccc1)c1ccccc1 | 0.181%
14 | CC(C)(C)OC(=O)N1CCCN(C(=O)Nc2cccc(Cl)c2)CC1 | -4.88%
15 | Cc1ccc2nc(NCCc3ccc(Cl)cc3)c3nncn3c2c1 | 8.75%
16 | O=C(COc1ccc(-n2ccnc2)cc1)Nc1cccc(Cl)c1 | -38.9%
17 | COc1cccc(C(=O)NNC(=O)c2ccc3ccccc3c2O)c1 | 7.66%
18 | [O-][n+]1c2ccccc2c2n1CCN1CCOC21c1ccc(Cl)cc1 (stereo not drawn) | -42.3%
19 | CSc1ccc(CN(C)CC(=O)NCc2ccc(F)cc2)cc1 | -70.1%
20 | Cc1sc2ncnc(NCC(O)c3ccccc3)c2c1C (stereo not drawn) | 17.7%
21 | Cc1ccc(N2CCN(C(=O)NC3CCCCC3)CC2C)cc1 (stereo not drawn) | 4.09%

Row | Structure (SMILES) | hERG current change (%, negative = inhibition) at 10uM
22 | COc1ccc(-n2c(=O)c3ccccc3n(CC(=O)NCC3CCCO3)c2=O)cc1 (stereo not drawn) | 13.4%
23 | COc1ccc(NC2CCCN(Cc3cccc4cnccc34)C2)cc1 (stereo not drawn) | -18.5%
24 | Cl.O=C1CSC(c2cn(-c3ccccc3)nc2-c2ccc3c(c2)OCCO3)N1CCN1CCOCC1 (stereo not drawn) | -21.2%
25 | CCN(CC)CCSc1nnc2c3cc(F)ccc3n(Cc3ccccc3)c2n1 | -77%
26 | CCOC(=O)C1CCN(C(=O)CCn2c(=O)c3cccn3c3cccnc32)CC1 | -33.2%
27 | O=C(O)c1ccc(S(=O)(=O)c2ccccc2)cc1 | 11.5%
28 | CCCCNS(=O)(=O)c1ccc2nc(-c3cccnc3)cc(C(=O)NC(C)C)c2c1 | 16.7%
29 | O=C(CCN1CCN(C/C=C/c2ccccc2)CC1)Nc1ccccc1 | -74.9%
30 | O=C(Nc1ccc(OC(F)(F)F)cc1)N1CCN(c2ccnc3cc(Cl)ccc23)CC1 | -72.1%
31 | CCN(CC)CCCN=Cc1c(O)n(-c2cccc(C)c2)c(=O)c2ccccc12 | -42.8%
32 | Cc1cc(C(=O)N/N=C/C=C/c2cccc([N+](=O)[O-])c2)n[nH]1 | -3.28%
33 | CCCc1nc(SCC(N)=O)[nH]c(=O)c1CC | 7.34%
34 | CC(C)=C(NC(=O)c1ccco1)C(=O)NCCc1nc2ccccc2[nH]1 | 1.12%
35 | Cc1ccc(C)c(S(=O)(=O)NCC(=O)Nc2ccc3c(c2)OCO3)c1 | 3.55%
36 | CC/C(=N\NC(=O)C1CC1)c1cccc(Cl)c1 | 30.9%
37 | COc1ccc(OCCOCCN2CCc3ccccc3C2)cc1 | -69.9%
38 | COc1cccc(NC(=O)CN(C)C(=O)c2cc(S(=O)(=O)N3CCCCCC3)ccc2OC)c1 | -50.9%
39 | COc1ccc2nc(NC(=O)C3CCN(S(=O)(=O)c4cccc5nsnc45)CC3)sc2c1 | 0.473%
40 | O=C(CSc1nnc(-c2cccs2)n1Cc1ccco1)Nc1ccc2c(c1)OCO2 | -14.6%
41 | COc1ccc2cc(C(=O)N3CCC(Cc4ccccc4)CC3)[nH]c2c1 | 25.5%
42 | CCN(Cc1nc2cc(OC)c(OC)cc2c(=O)[nH]1)C(=O)c1ccc(S(=O)(=O)N(C)C)cc1 | 4.07%

Row | Structure (SMILES) | hERG current change (%, negative = inhibition) at 10uM
43 | COC(=O)C1=C(c2ccc(Cl)c(C(F)(F)F)c2)C[C@@H]2CC[C@H]1N2C(=O)NCc1ccc2c(c1)OCO2 | -12.9%
44 | COc1ccc(N2CCN(S(=O)(=O)CCNC(=O)c3ccco3)CC2)cc1 | -9.43%
45 | O=C(CNC(=O)c1ccc(S(=O)(=O)N2CCCC2)cc1)N/N=C/c1c(Cl)cccc1Cl | 6.64%
46 | CC(NC(=O)c1ccccc1)c1nc2ccccc2n1Cc1ccc(C#N)cc1 (stereo not drawn) | -68.6%
47 | Cn1ncc(C(=O)Nc2ccc(OC(F)(F)F)cc2)c1-n1cccc1 | -81.3%
48 | Cn1c(=O)c2[nH]c(N=Nc3ccc(N)cc3N)nc2n(C)c1=O | 28.7%
49 | CCOC(=O)C1CCCN(C(=O)c2cccc(S(=O)(=O)N3CCOCC3)c2)C1 (stereo not drawn) | 15.6%
50 | Cc1cc(C)c(Cn2c3ccccc3c3cnn(CC(=O)NCCN4CCOCC4)c(=O)c32)c(C)c1 | 2.31%
51 | O=C(NCc1ccco1)C1CCN(Cc2ccc(F)cc2)CC1.O=C(O)C(=O)O | -15.4%
52 | Cc1occc1-c1nnc(SCC(=O)Nc2ccc(F)cc2)n1Cc1ccccc1 | -49.4%
53 | Cn1c(-c2ccc(F)cc2)cnc1NCc1cccc([N+](=O)[O-])c1 | -70.9%
54 | CCOc1ccc(OCCCC(=O)N(CC)CC(=O)Nc2c(F)cccc2F)cc1 | -5.99%
55 | O=C(NNC(=O)c1cccs1)c1ccc(Br)o1 | 15.8%
56 | COc1cccc(OC)c1C(=O)Nc1ccc(Cc2ccncc2)cc1 | 8.86%
57 | O=C(N/N=C/c1cccnc1)c1ccc(NC(=O)c2ccc(F)cc2)cc1 | 8.2%
58 | COc1ccc([C@H]2CC(=O)C=C(c3cc(C(F)(F)F)cc(C(F)(F)F)c3)C2)cc1 | 4.42%
59 | COCC(=O)N1CCC(Oc2ccc(C(=O)NC(C)c3csc(C)n3)cc2)CC1 (stereo not drawn) | 10.4%
60 | O=C(CNS(=O)(=O)c1ccc(Cl)cc1)NNC(=O)c1cccnc1 | 20.7%
61 | CCCn1ncc(CN2CCN(Cc3ccsc3)C(CCO)C2)c1C (stereo not drawn) | -5.55%
62 | CCCCNC(=O)Nc1nnc(-c2ccc(OCC)cc2)o1 | 10.1%
63 | O=C(Nc1ccc(S(=O)(=O)N2CCCC2)cc1)C1CCCN1C(=O)c1cccs1 (stereo not drawn) | 0.837%

Row | Structure (SMILES) | hERG current change (%, negative = inhibition) at 10uM
64 | Cc1ccccc1OCCOC(=O)c1nc2nccc(C)n2n1 | -14.1%
65 | COc1ccc(S(=O)(=O)N2CCCCCC2)cc1NC(=O)CN1C(=O)NC(C)(c2ccccc2)C1=O (stereo not drawn) | -31.4%
66 | N#CCSc1nc2ccccc2c(=O)n1CCCC(=O)NCc1ccco1 | -33.7%
67 | C=CCn1c(COc2ccc(OC)cc2)nnc1SCn1nnc2ccccc2c1=O | -27.1%
68 | O=C(NCc1ccncc1)C(=O)C1C(=O)Nc2ccccc21 (stereo not drawn) | 11.6%
69 | COc1ccc(CNS(=O)(=O)CCNC(=O)c2cccc(OC)c2)cc1 | -78.1%
70 | O=[N+]([O-])c1ccc(NC(=S)N/C(=N/CS(=O)(=O)c2ccccc2)c2ccccc2)cc1 | -25.1%
71 | C=CCOC(=O)C(=O)/C=C/c1c(C)n(C)n(-c2ccccc2)c1=O | 27.2%
72 | COc1ccc(OC)c(N(CC(=O)NCCSCc2ccco2)S(=O)(=O)c2ccccc2)c1 | -69.2%
73 | COc1ccc(CNC(=O)c2coc(=O)c3ccccc23)cc1 | -27.3%
74 | CCN(CC)S(=O)(=O)c1ccc(N2CCOCC2)c(NC(=O)c2cccc3c(=O)c(C)c(-c4ccccc4)oc23)c1 | -55%
75 | Cc1cc(C)cc(N(CCC#N)C(=O)COC(=O)CN2C(=O)NC(C)(C)C2=O)c1 | 19.6%
76 | COc1cc(OC)c(CN2CCN(c3ccc(F)cc3)CC2)cc1Br | -70.3%
77 | O=C(C1=C[C@H](c2ccccc2)C[C@H](OCc2ccc(CO)cc2)O1)N1CCN(Cc2ccccc2)CC1 | -41.2%
78 | Cc1ccc(C(C(=O)NC2CCCC2)N(C(=O)CNC(=O)c2cccs2)c2cccnc2)o1 (stereo not drawn) | -11.1%
79 | CCc1oc(C(=O)OC)cc1CSC(=N)N.Cl | 12%
80 | CC(C)OCCCNC(=O)C1CCC(CNS(=O)(=O)c2ccccc2)CC1 (stereo not drawn) | -7.62%
81 | O=C(NCCCc1ccccc1)C1CCN(c2nnc(-n3cccc3)s2)CC1 | -27%
82 | COc1cc(CN2CCN(CCCc3ccccc3)CC2CCO)cc(OC)c1 (stereo not drawn) | -71.1%
83 | Cc1nc(-c2cccc(NC(=O)c3cccs3)c2)cs1 | -23.3%
84 | CCCn1c(C)c(C(=O)OCC)c(O)c(-c2ccccc2)c1=O | 19.5%

Source: paper PMC4336329 (PLoS ONE, 2015)
